Data on seven molecules can be found in PubChem BioAssay (EPA / NIEHS).

SMILES strings stand for the structures. Activity calls are given as the source filed them. How the source made its calls: active means hit-call score of the fitted dose curve at least 0.9, where 1 is the maximum; inactive means score below 0.9.

What all share (details): mRNA level, 48 h; actives raise or lower the signal
Read-out in assay [1]: ATP-citrate lyase (ACLY), ACLY (gene 47)
The experiment in a line: LTEA_HepaRG_ACLY: Life Technologies and Expression Analysis (LTEA) Assay for ATP-citrate lyase (ACLY) using HepaRG (AID 2283466). The gist of the method:
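ACLY expression changes in human HepaRG liver cells are quantified by qRT-PCR after 48 h exposure to test chemicals (maximum 100 uM, half-log steps). Values are fitted in both directions relative to 0.5% DMSO vehicle.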

Read-out in assay [2]: Alkaline Phosphatase, Placental (ALPP) gene, ALPP (gene 250)
The experiment in a line: LTEA_HepaRG_ALPP: Life Technologies and Expression Analysis (LTEA) Assay for Alkaline Phosphatase, Placental (ALPP) gene using HepaRG (AID 2283468).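 On AC50: differentiated human HepaRG liver cells in serum-free induction medium; ALPP transcript by TaqMan qRT-PCR normalized to ACTB GAPDH and POLR2A.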 The gist of the method:
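Expression of ALPP was quantified by qRT-PCR against three housekeeping genes in human HepaRG cultures treated for 48 h with an eight-point concentration series up to 100 uM. Activity in either direction was fitted relative to 0.5% DMSO.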

Read-out in assay [3]: Bcl-2 (BAD) gene, BAD (gene 572)
Nature of the assay: LTEA_HepaRG_BAD: Life Technologies and Expression Analysis (LTEA) Assay for Bcl-2 (BAD) gene using HepaRG (AID 2283469). The method in brief:
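Activity values reflect up- or down-regulation of BAD mRNA in human HepaRG hepatic cells treated 48 h in serum-free medium, with eight-point half-log dosing capped at 100 uM and 0.5% DMSO vehicle.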

Read-out in assay [4]: Bcl-2 (BAX) gene, BAX (gene 581)
The experiment in a line: LTEA_HepaRG_BAX: Life Technologies and Expression Analysis (LTEA) Assay for Bcl-2 (BAX) gene using HepaRG (AID 2283470). The method in brief: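 Cells were thawed, plated for 48 h, moved to serum-free induction medium and dosed for 48 h (highest concentration 100 uM, half-log steps, 0.5% DMSO). Total RNA was then analysed for BAX expression by qRT-PCR.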

Read-out in assay [5]: adenosine kinase (ADK) gene, ADK (gene 132)
The experiment in a line: LTEA_HepaRG_ADK: Life Technologies and Expression Analysis (LTEA) Assay for adenosine kinase (ADK) gene using HepaRG (AID 2283471). The method in brief: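 ADK expression quantified by qRT-PCR, normalised to three housekeeping genes, after 48 h exposure of HepaRG cells to eight concentrations (top 100 uM, half-log steps, duplicate, 0.5% DMSO). Up- or down-regulation fitted relative to vehicle.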

Read-out in assay [6]: Alpha-fetoprotein (AFP) gene, AFP (gene 174)
Nature of the assay: LTEA_HepaRG_AFP: Life Technologies and Expression Analysis (LTEA) Assay for Alpha-fetoprotein (AFP) gene using HepaRG (AID 2283472). The gist of the method:
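Chemicals were tested on differentiated HepaRG cells for 48 hours at eight concentrations up to 100 uM, with 0.5% DMSO as vehicle. AFP expression was then quantified by qRT-PCR and analyzed for gain or loss relative to DMSO.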

Read-out in the next assay: BCL2L11 (gene 10018)
The experiment in a line: LTEA_HepaRG_BCL2L11: Life Technologies and Expression Analysis (LTEA) Assay for Bcl-2 (BCL2L11) gene using HepaRG (AID 2283473). The method in brief:
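Cells were plated, cultured 48 h, switched to serum-free induction medium, then dosed in duplicate for 48 h at eight half-log concentrations up to 100 uM. Lysates underwent RNA isolation and TaqMan qRT-PCR; gain or loss versus DMSO was fitted.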

Read-out in assay [7]: Apolipoprotein A-V (APOA5) gene, APOA5 (gene 116519)
Nature of the assay: LTEA_HepaRG_APOA5: Life Technologies and Expression Analysis (LTEA) Assay for Apolipoprotein A-V (APOA5) gene using HepaRG (AID 2283474). The method in brief: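 Human liver HepaRG cells are treated 48 h with test chemicals (100 uM top, half-log dilutions, 0.5% DMSO). APOA5 mRNA induction or loss is measured by qRT-PCR relative to vehicle.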

Read-out in assay [8]: Apoptosis regulator Bcl-2 (Homo sapiens) (UniProt P10415)
The experiment in a line: LTEA_HepaRG_BCL2: Life Technologies and Expression Analysis (LTEA) Assay for Bcl-2 gene using HepaRG (AID 2283475).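 Further: BCL2 transcript by TaqMan qRT-PCR normalised to ACTB GAPDH and POLR2A.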 The gist of the method: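 Plated human HepaRG cells are exposed to test chemicals for 48 h across eight concentrations from 100 uM downward in half-log steps (0.5% DMSO). BCL2 expression is then measured by qRT-PCR with housekeeping normalisation and fitted bidirectionally against vehicle.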

Read-out in assay [9]: Bcl-2 (BID) gene, BID (gene 637)
The experiment in a line: LTEA_HepaRG_BID: Life Technologies and Expression Analysis (LTEA) Assay for Bcl-2 (BID) gene using HepaRG (AID 2283476). The method in brief: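 Cells are plated, cultured 48 h, switched to serum-free induction medium, then dosed 48 h (100 uM top, half-log steps, 0.5% DMSO). RNA is isolated and BID expression read by qRT-PCR.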

Read-out in the next assay: Caspase-3 (Homo sapiens) (UniProt P42574)
The experiment in a line: LTEA_HepaRG_CASP3: Life Technologies and Expression Analysis (LTEA) Assay for cysteine-aspartic acid protease (CASP3) using HepaRG (AID 2283477). The method in brief: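 In HepaRG liver cells dosed for 48 h at up to 100 uM (eight-point, duplicate), CASP3 expression changes are scored by qRT-PCR. Activity is fitted in both directions with 0.5% DMSO as baseline.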

Read-out in assay [10]: Cytochrome P450 (CYP24A1), CYP24A1 (gene 1591)
The experiment in a line: LTEA_HepaRG_CYP24A1: Life Technologies and Expression Analysis (LTEA) Assay for Cytochrome P450 (CYP24A1) using HepaRG (AID 2283478). The gist of the method:
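Human liver HepaRG cultures receive each chemical for 48 h across an eight-point half-log series topping at 100 uM in 0.5% DMSO. Induction or suppression of CYP24A1 mRNA is scored relative to vehicle after housekeeping-gene normalization.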

Read-out in assay [11]: Cytochrome P450 (CYP1A2), CYP1A2 (gene 1544)
The experiment in a line: LTEA_HepaRG_CYP1A2: Life Technologies and Expression Analysis (LTEA) Assay for Cytochrome P450 (CYP1A2) using HepaRG (AID 2283479).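 On AC50: TaqMan qRT-PCR transcript level normalized to ACTB GAPDH and POLR2A.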 The gist of the method: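 Assesses CYP1A2 mRNA in human HepaRG liver cells after 48 h chemical exposure at up to 100 uM. Values come from qRT-PCR with bidirectional curve fitting relative to DMSO.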

Read-out in assay [12]: cysteine-aspartic acid protease (CASP8), CASP8 (gene 841)
The experiment in a line: LTEA_HepaRG_CASP8: Life Technologies and Expression Analysis (LTEA) Assay for cysteine-aspartic acid protease (CASP8) using HepaRG (AID 2283480). The method in brief: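 Concentration-response in duplicate up to 100 uM (half-log steps, 0.5% DMSO) on differentiated HepaRG cultures for 48 h. Expression change of CASP8 mRNA is determined by TaqMan qRT-PCR with housekeeping-gene normalization.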

Read-out in assay [13]: Cytochrome P450 2C19 (Homo sapiens) (UniProt P33261)
The experiment in a line: LTEA_HepaRG_CYP2C19: Life Technologies and Expression Analysis (LTEA) Assay for CYP2C19 using HepaRG (AID 2283482). The method in brief:
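Human HepaRG liver cells received test chemicals for 48 h (highest 100 uM, half-log dilutions in 0.5% DMSO). CYP2C19 mRNA induction or loss is read by multiplexed qRT-PCR and fitted in both directions versus vehicle.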

Read-out in another assay: CYP2C8 (gene 1558)
Nature of the assay: LTEA_HepaRG_CYP2C8: Life Technologies and Expression Analysis (LTEA) Assay for CYP2C8 using HepaRG (AID 2283483). The gist of the method:
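This is a transcriptional endpoint in HepaRG cultures: 48 h exposure, highest concentration 100 uM. CYP2C8 mRNA is quantified by TaqMan qRT-PCR.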

Read-out in another assay: CYP2C9 (gene 1559)
Nature of the assay: LTEA_HepaRG_CYP2C9: Life Technologies and Expression Analysis (LTEA) Assay for CYP2C9 using HepaRG (AID 2283484). The gist of the method: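 Eight-point concentration-response (highest 100 uM, half-log dilutions) in HepaRG cells for 48 h; CYP2C9 expression by qRT-PCR normalized to ACTB, GAPDH, POLR2A. Bidirectional fit, DMSO baseline.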

Read-out in another assay: CYP2E1 (gene 1571)
Nature of the assay: LTEA_HepaRG_CYP2E1: Life Technologies and Expression Analysis (LTEA) Assay for CYP2E1 using HepaRG (AID 2283485). The gist of the method:
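Readout is qRT-PCR of CYP2E1 mRNA, normalized to three housekeeping genes and fitted bidirectionally against 0.5% DMSO. HepaRG cells were dosed 48 h at eight concentrations, highest 100 uM with half-log dilutions.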

Sequence of Cytochrome P450 2C19 (Homo sapiens) (P33261 whole entry, looked up): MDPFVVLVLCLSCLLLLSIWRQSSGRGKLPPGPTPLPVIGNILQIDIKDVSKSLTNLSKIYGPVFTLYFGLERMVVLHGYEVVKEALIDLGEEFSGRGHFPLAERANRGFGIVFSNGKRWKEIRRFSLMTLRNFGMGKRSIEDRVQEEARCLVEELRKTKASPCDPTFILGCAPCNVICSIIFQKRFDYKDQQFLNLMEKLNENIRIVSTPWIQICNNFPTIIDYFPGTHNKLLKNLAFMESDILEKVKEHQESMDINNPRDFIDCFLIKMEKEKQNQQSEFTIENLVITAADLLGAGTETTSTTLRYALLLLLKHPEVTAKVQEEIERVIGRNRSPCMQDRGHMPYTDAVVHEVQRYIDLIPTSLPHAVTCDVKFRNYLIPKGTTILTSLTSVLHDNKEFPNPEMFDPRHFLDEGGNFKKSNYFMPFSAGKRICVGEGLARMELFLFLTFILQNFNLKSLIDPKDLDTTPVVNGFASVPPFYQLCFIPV
Sequence of Apoptosis regulator Bcl-2 (Homo sapiens) (P10415 whole entry, looked up): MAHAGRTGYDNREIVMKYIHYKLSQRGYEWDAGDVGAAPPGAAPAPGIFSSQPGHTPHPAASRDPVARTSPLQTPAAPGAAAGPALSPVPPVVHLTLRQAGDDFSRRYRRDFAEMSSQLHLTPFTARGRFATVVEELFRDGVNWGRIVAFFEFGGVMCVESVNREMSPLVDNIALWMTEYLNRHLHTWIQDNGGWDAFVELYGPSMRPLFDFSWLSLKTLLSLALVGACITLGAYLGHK
Sequence of Caspase-3 (Homo sapiens) (P42574 whole entry, looked up): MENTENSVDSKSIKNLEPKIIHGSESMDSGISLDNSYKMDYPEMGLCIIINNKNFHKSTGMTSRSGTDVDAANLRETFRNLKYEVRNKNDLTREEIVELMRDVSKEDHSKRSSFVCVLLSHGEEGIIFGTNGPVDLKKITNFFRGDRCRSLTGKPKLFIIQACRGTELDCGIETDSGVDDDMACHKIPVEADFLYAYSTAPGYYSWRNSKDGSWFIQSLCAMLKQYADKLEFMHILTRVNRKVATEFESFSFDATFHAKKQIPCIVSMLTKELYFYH

Regarding `c1ccc(C(O[C@@H]2CCCN(CCc3ccc4c(c3)OCO4)C2)c2ccccc2)cc1`, the call (in assay [1]; in assay [3]; in assay [6]; in the assay with BCL2L11 (gene 10018); in assay [7]; in assay [10]) was inactive. The concentration at half-maximal activity (AC50) in assay [2] is 68.5 µM (active); in [4] it was 80.1 µM (active); in assay [5] it was 90.7 µM (active); in [8], 73.2 µM (active); in assay [9], 91 µM (active); with Caspase-3 (Homo sapiens) it was 76.7 µM (active). The AC50 in assay [11] was 12.2 µM (active); in assay [12] it was 78.6 µM (active); in assay [13], 79 µM (active); with CYP2C8 (gene 1558) it was 77.1 µM (active); with CYP2C9 (gene 1559) it was 85.2 µM (active); with CYP2E1 (gene 1571), 50 µM (active).

As for `c1ccc2ncccc2c1`, the call (in assay [1]; in assay [2]; in assay [3]; in assay [4]; in [6]; in the assay with BCL2L11 (gene 10018)) was inactive. Also, the molecule was called inactive (in assay [7]; in assay [8]; in assay [9]; in the assay with Caspase-3 (Homo sapiens); in assay [10]; in assay [11]). Besides, the outcome (in assay [12]; in assay [13]; in the assay with CYP2E1 (gene 1571)) was inactive. The AC50 in the assay with CYP2C8 (gene 1558) is 36.2 µM (active).

Take `O=c1[nH]cnc2c1ncn2[C@H]1CC[C@@H](CO)O1`: the result (in assay [1]; in [2]; in assay [3]; in assay [4]; in [6]; with BCL2L11 (gene 10018)) was inactive. In addition, the molecule was called inactive (in assay [7]; in assay [8]; in assay [9]; with Caspase-3 (Homo sapiens); in [10]; in assay [11]). Further, the molecule was called inactive (in assay [12]; in [13]; with CYP2C8 (gene 1558); with CYP2C9 (gene 1559); with CYP2E1 (gene 1571)).

Take `COS(C)(=O)=O`: the outcome in assay [1], in [2], in assay [3], in assay [4], in [5] and in assay [6] was inactive. Further, the result (in the assay with BCL2L11 (gene 10018); in assay [7]; in assay [8]; in assay [9]; in the assay with Caspase-3 (Homo sapiens); in assay [10]) was inactive. The outcome (in assay [11]; in assay [12]; in [13]; with CYP2C8 (gene 1558); with CYP2C9 (gene 1559)) was inactive.

Turning to `Cn1cc[nH]c1=S`, the molecule was called inactive in [1], in assay [2], in assay [3], in assay [4], in [5] and in assay [6]. The molecule was called inactive (in the assay with BCL2L11 (gene 10018); in assay [7]; in assay [8]; in [9]; in the assay with Caspase-3 (Homo sapiens); in assay [10]). Besides, the outcome (in assay [12]; in assay [13]; with CYP2C8 (gene 1558); with CYP2C9 (gene 1559)) was inactive.

Turning to `O=C(O)c1cccc(C(=O)O)c1`, the result (in [1]; in assay [2]; in assay [3]; in [4]; in assay [6]; in the assay with BCL2L11 (gene 10018)) was inactive. For the same molecule, the result (in [7]; in assay [8]; in assay [9]; with Caspase-3 (Homo sapiens); in [10]; in assay [12]) was inactive. Besides, the result (in [13]; with CYP2C8 (gene 1558); with CYP2C9 (gene 1559)) was inactive. Also, the AC50 in [11] is 82.6 µM (active).

For `CCCCCCCC1CCC(=O)O1` (configuration not stated), the molecule was called inactive in assay [1], in assay [2], in [3], in [4], in assay [5] and in assay [6]. The outcome (with BCL2L11 (gene 10018); in [7]; in [8]; in assay [9]; in the assay with Caspase-3 (Homo sapiens); in [12]) was inactive.

The term AC50 denotes the concentration at which the activity in the assay is half-maximal.
